Measured values from PubChem BioAssay (NCI).
This is part of a sample that, as a whole, favours compounds with a hit. Of some 83,000 tested, about 20% had one in any assay.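 Percent growth is the endpoint: 0 to 100 indicates growth inhibition (40 means 60% inhibition), 0 means no net growth, and negative values indicate cell death.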 A number with no mark means an inactive call. Calls of active or inactive are those of the source. The calls were made as follows: active = growth percent below 10; inactive = the rest.

How the values were obtained:
Assay in all cases: NCI-60 one-dose screen, 48 h (100 = growth as untreated, 0 = no growth, -100 = all killed)
Conditions in all cases: 10 µM unless noted
SR leukemia = tested on: SR leukemia
RPMI-8226 leukemia = tested on: RPMI-8226 leukemia
OVCAR-8 ovarian = tested on: OVCAR-8 ovarian
OVCAR-5 ovarian = tested on: OVCAR-5 ovarian
OVCAR-4 ovarian = tested on: OVCAR-4 ovarian
SK-OV-3 ovarian = tested on: SK-OV-3 ovarian
IGROV1 ovarian = tested on: IGROV1 ovarian
OVCAR-3 ovarian = tested on: OVCAR-3 ovarian
HS 578T breast = tested on: HS 578T breast
NCI/ADR-RES ovarian = tested on: NCI/ADR-RES ovarian

Row | Compound | growth (SR leukemia) | growth (RPMI-8226 leukemia) | growth (OVCAR-8 ovarian) [%] | growth (OVCAR-5 ovarian) [%] | growth (OVCAR-4 ovarian) [%] | growth (SK-OV-3 ovarian) [%] | growth (IGROV1 ovarian) [%] | growth (OVCAR-3 ovarian) | growth (HS 578T breast) [%] | growth (NCI/ADR-RES ovarian) [%]
1 | COc1ccc(C(C)=O)cc1S(=O)(=O)Nc1c(N)nc(SC)[nH]c1=O | 103% | 96.6% | 105 | 104 | 108 | 124 | 102 | 103% | 96.9 | 103
2 | CCOC(=O)C(=O)C(C(=O)OCC)c1ccccc1 (stereo not given) | 94.7% | 94.3% | 120 | 106 | 106 | 110 | 122 | 120% | 94.2 | 109
3 | O=C(O)CCN1C(=O)/C(=C/C(Cl)=C/c2ccccc2)SC1=S | 6.86% (active) | -8.3% (active) | 22.8 | 57.8 | 28.7 | 94 | 22.6 | 2.92% (active) | 33.8 | 11.3
4 | O=C(NCCCl)Nc1ncccc1OCc1ccccc1 | 78% | 99.4% | 104 | 90.9 | 96.8 | 114 | 95.8 | 107% | 110 | 106
5 | Nc1ncnc2c1C(c1ccc(Br)cc1)c1sc3c(F)cccc3c1O2 (stereo not given) | 85.6% | 100% | 101 | 99.8 | 87.4 | 102 | 81.6 | 103% | 94.8 | 96.1
6 | N#Cc1c(-c2ccccc2)cc(-c2ccccc2)n(CCCC(=O)Nc2ccccc2N)c1=O | 22.4% | 48.9% | 69.1 | 95 | 91.9 | 95.6 | 51.7 | 26.2% | 43.5 | 39.5
7 | COc1ccc(C(=O)Nc2cccc(-c3cc(=O)c4c(OC)c(OC)c(OC)cc4o3)c2)cc1 | 28.6% | 18.8% | 57.9 | 95.6 | 62 | 108 | 53.9 | 66.8% | 42.9 | 60.2
8 | O=C(Nc1ccccc1O)c1ccc(CNC(=O)c2sccc2Nc2ccnc(C(F)(F)F)c2)cc1 | 36.2% | 24.3% | 35.8 | 45.6 | 48.3 | 57.2 | 41 | 41.3% | 14.6 | 24.1
9 | O=C(NCCNc1nccc(Nc2ccc(S(=O)(=O)Nc3ccccn3)cc2)n1)c1cccc([N+](=O)[O-])c1 | 84.7% | 96.1% | 104 | 93 | 89.9 | 100 | 106 | 108% | 108 | 104
10 | Cc1cc(=O)n(C(=O)Nc2ccccc2Cl)c2cc(O)ccc12 | 112% | 97.8% | 95.5 | 102 | 107 | 95 | 104 | 106% | 98.7 | 99.9
11 | Cc1cccc(/C=C2\CN(C(=O)OC(C)(C)C)C/C(=C\c3cccc(C)c3)C2=O)c1 | 6.54% (active) | -7.31% (active) | 85.4 | 109 | 89.2 | 93.3 | 90.4 | 97.5% | 96.7 | 88
12 | CC(=O)Oc1ccc(C)cc1C | 102% | 102% | 110 | 102 | 105 | 106 | 114 | 111% | 109 | 108
13 | C=C(CBr)[C@@H]1CC[C@]2(C(=O)O)CC[C@]3(C)[C@H](CC[C@@H]4[C@@]5(C)CCC(=O)C(C)(C)[C@@H]5CC[C@]43C)[C@@H]12 | 60% | 42.3% | 84.2 | 89.8 | 75.3 | 121 | 103 | 70.8% | 92.2 | 83.4
